This passage reports growth inhibition results from PubChem BioAssay (NCI).

This is part of a sample that, as a whole, favours compounds with a hit. Of some 79,000 tested, about 15% had one in any assay. A number with no mark means an inactive call. The source made the active and inactive calls. Rule as the data show it: active = growth inhibition above about 70%; inactive = the rest.

Experiment [1] can be described thus: NCI Yeast Anticancer Drug Screen. Data for the rad50 strain (AID 155).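 Also: 0% = growth of vehicle-only cultures of the same strain.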 The following applies: S. cerevisiae rad50 strain growth inhibition, hits give high values. Summed up: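 Growth of the mutant yeast was measured after compound exposure and referenced to vehicle-treated cultures.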
Experiment [2] is described as follows: NCI Yeast Anticancer Drug Screen. Data for the mec2-1 strain (AID 157). Particulars: S. cerevisiae mec2-1 strain, hits give high values. An outline of the steps:
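Strain: mec2-1 (DNA repair/cell cycle alteration). Compound exposure, then growth measured; inhibition expressed relative to vehicle.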

The nature of experiment [3]: NCI Yeast Anticancer Drug Screen. Data for the sgs1 mgt1 strain (AID 161).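 Also: 0% = growth of cultures given vehicle only.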 The following applies: S. cerevisiae sgs1 mgt1 strain, hits give high values. An outline of the steps:
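Inhibition of yeast growth, normalised to vehicle-treated controls, is reported for a strain bearing genetic alterations in DNA damage repair.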

Experiment [4] in a line: NCI Yeast Anticancer Drug Screen. Data for the cln2 rad14 strain (AID 165).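 Also: 0% = growth equal to vehicle treated cultures.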 The following applies: S. cerevisiae cln2 rad14 strain, hits give high values. Summed up: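 Compounds are applied to the cln2 rad14 yeast strain, and growth is then compared with that of vehicle-treated cultures to give inhibition.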
The nature of experiment [5]: NCI Yeast Anticancer Drug Screen. Data for the bub3 strain (AID 167). Particulars: S. cerevisiae bub3 mutant strain, hits give high values. An outline of the steps:
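Whole-cell yeast assay. The mutant strain was incubated with compounds, and growth inhibition was determined by comparison with vehicle-treated cells.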

The nature of experiment [6]: NCI Yeast Anticancer Drug Screen. Data for the mlh1 rad18 strain (AID 175). The following applies: S. cerevisiae mlh1 rad18 strain growth inhibition, hits give high values. An outline of the steps: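 Read-out is yeast growth inhibition, calculated against vehicle-only controls. The compound was applied to a strain engineered with DNA damage repair alterations.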
Where [7] appears, read: at 5.0 µM (retest, dose inferred, filed as 0.5).
Where [8] appears, read: at 50.0 µM (retest, dose inferred, filed as 5.0).

As for `CC(c1ccc(OCc2ccccc2)cc1)c1cc2c(cc1OCCO)OCO2` (configuration not stated), the growth inhibition in experiment [1] (setting [7]) was 3%; in experiment [1] (setting [8]), 46%; in experiment [1] (at 50.0 µM), 61.2%; in experiment [2] (setting [7]) it was -1%; in experiment [2] (setting [8]), 41%; in experiment [2] (at 50.0 µM) it was 76.2% (active). Further, the growth inhibition in experiment [3] (setting [7]) was 9%; in experiment [3] (setting [8]), 57%; in experiment [3] (at 50.0 µM) it was 31.9%; in experiment [4] (setting [7]), -1%; in experiment [4] (setting [8]), 47%; in experiment [4] (at 50.0 µM), 43.5%. Besides, the growth inhibition in experiment [5] (setting [7]) is 6%; in experiment [5] (setting [8]), 58%; in experiment [5] (at 50.0 µM), 49.7%; in experiment [6] (setting [7]), 4%; in experiment [6] (setting [8]), 62%; in experiment [6] (at 50.0 µM) it was 43.2%.

For the compound `CCOc1nc(N)nc(C)c1N=Nc1ccc(Cl)cc1Cl`, the growth inhibition in experiment [1] (setting [7]) is 10%; in experiment [1] (setting [8]), 92% (active); in experiment [1] (at 50.0 µM), 72.8% (active); in experiment [2] (setting [7]), 0%; in experiment [2] (setting [8]), 50%; in experiment [2] (at 50.0 µM), 16.9%. Moreover, the growth inhibition was 5% in experiment [3] (setting [7]); 88% (active) in experiment [3] (setting [8]); 22.4% in experiment [3] (at 50.0 µM); 15% in experiment [4] (setting [7]); 77% (active) in experiment [4] (setting [8]); 36.4% in experiment [4] (at 50.0 µM). The growth inhibition in experiment [5] (setting [7]) was 5%; in experiment [5] (setting [8]), 94% (active); in experiment [5] (at 50.0 µM) it was 73.8% (active); in experiment [6] (setting [7]), 14%; in experiment [6] (setting [8]) it was 97% (active); in experiment [6] (at 50.0 µM) it was 45%.

In the case of `NC1=NC(c2ccccc2)CC(c2cc(Cl)cc(Br)c2O)=N1` (configuration not stated), the growth inhibition in experiment [1] (setting [7]) was 0%; in experiment [1] (setting [8]) it was 25%; in experiment [1] (at 50.0 µM), 35.1%; in experiment [2] (setting [7]) it was -3%; in experiment [2] (setting [8]), 19%; in experiment [2] (at 50.0 µM), 13.4%. In addition, the growth inhibition in experiment [3] (setting [7]) is -1%; in experiment [3] (setting [8]) it was 42%; in experiment [3] (at 50.0 µM) it was 10.7%; in experiment [4] (setting [7]), 0%; in experiment [4] (setting [8]), 22%; in experiment [4] (at 50.0 µM) it was 16.2%. In addition, the growth inhibition in experiment [5] (setting [7]) was -1%; in experiment [5] (setting [8]) it was 34%; in experiment [5] (at 50.0 µM), -0.8%; in experiment [6] (setting [7]), -3%; in experiment [6] (setting [8]), 46%; in experiment [6] (at 50.0 µM), 28.9%.

With `O=S(=O)(Nc1ccc(NS(=O)(=O)c2ccccc2)c(N2N=N2)c1)c1ccccc1`, the growth inhibition in experiment [1] (setting [7]) was 1%; in experiment [1] (setting [8]), 69%; in experiment [1] (at 50.0 µM), 86.3% (active); in experiment [2] (setting [7]), 2%; in experiment [2] (setting [8]), 80% (active); in experiment [2] (at 50.0 µM), 66.2%. Further, the growth inhibition was 4% in experiment [3] (setting [7]); 76% (active) in experiment [3] (setting [8]); 88.9% (active) in experiment [3] (at 50.0 µM); 0% in experiment [4] (setting [7]); 55% in experiment [4] (setting [8]); 79.1% (active) in experiment [4] (at 50.0 µM). Also, the growth inhibition in experiment [5] (setting [7]) is -2%; in experiment [5] (setting [8]), 62%; in experiment [5] (at 50.0 µM) it was 75.4% (active); in experiment [6] (setting [7]) it was -2%; in experiment [6] (setting [8]) it was 79% (active); in experiment [6] (at 50.0 µM), 76.6% (active).

Consider `[Fe+2].c1cc[cH-]c1.c1ccc(-c2ccc[cH-]2)cc1`, for which the growth inhibition in experiment [1] (setting [7]) is -4%; in experiment [1] (setting [8]) it was 29%; in experiment [1] (at 50.0 µM) it was 7.6%; in experiment [2] (setting [7]), -2%; in experiment [2] (setting [8]), 32%; in experiment [2] (at 50.0 µM) it was 23.3%. In addition, the growth inhibition in experiment [3] (setting [7]) is -6%; in experiment [3] (setting [8]), 47%; in experiment [3] (at 50.0 µM), -9.4%; in experiment [4] (setting [7]), 1%; in experiment [4] (setting [8]) it was 16%; in experiment [4] (at 50.0 µM), 16.9%. Besides, the growth inhibition was 0% in experiment [5] (setting [7]); 41% in experiment [5] (setting [8]); 74.7% (active) in experiment [5] (at 50.0 µM); 1% in experiment [6] (setting [7]); 24% in experiment [6] (setting [8]); 19% in experiment [6] (at 50.0 µM).

`Cc1ccc(/C=N/NS(=O)(=O)c2ccccc2)c(C)c1`: the growth inhibition in experiment [1] (setting [7]) is -27%; in experiment [1] (setting [8]), 25%; in experiment [1] (at 50.0 µM), 30.6%; in experiment [2] (setting [7]), -10%; in experiment [2] (setting [8]), 1%; in experiment [2] (at 50.0 µM), 18.9%. The growth inhibition in experiment [3] (setting [7]) was 1%; in experiment [3] (setting [8]), 15%; in experiment [3] (at 50.0 µM), 15%; in experiment [4] (setting [7]), -23%; in experiment [4] (setting [8]) it was 42%; in experiment [4] (at 50.0 µM), -25.8%. In addition, the growth inhibition in experiment [5] (setting [7]) was 3%; in experiment [5] (setting [8]), 41%; in experiment [5] (at 50.0 µM), 11.1%; in experiment [6] (setting [7]), -11%; in experiment [6] (setting [8]) it was 46%; in experiment [6] (at 50.0 µM) it was 36.9%.

Consider `Cc1cccc2c1Oc1ccccc1C2N1C(=O)/C(=C/c2ccccc2Cl)SC1=S` (configuration not stated), for which the growth inhibition in experiment [1] (setting [7]) is 99% (active); in experiment [1] (setting [8]) it was 74% (active); in experiment [1] (at 50.0 µM), 60.1%; in experiment [2] (setting [7]) it was 99% (active); in experiment [2] (setting [8]), 48%; in experiment [2] (at 50.0 µM) it was 29.1%. The growth inhibition is 100% (active) in experiment [3] (setting [7]); 29% in experiment [3] (setting [8]); 38.4% in experiment [3] (at 50.0 µM); 96% (active) in experiment [4] (setting [7]); 1% in experiment [4] (setting [8]); 16.4% in experiment [4] (at 50.0 µM). For the same compound, the growth inhibition in experiment [5] (setting [7]) was 99% (active); in experiment [5] (setting [8]), 74% (active); in experiment [5] (at 50.0 µM), 12.6%; in experiment [6] (setting [7]) it was 99% (active); in experiment [6] (setting [8]), 72% (active); in experiment [6] (at 50.0 µM) it was 64.2%.

With `CC(C)(C)c1cc(Nc2ccc([N+](=O)[O-])cc2[N+](=O)[O-])cc(C(C)(C)C)c1O`, the growth inhibition in experiment [1] (setting [7]) is 4%; in experiment [1] (setting [8]) it was 99% (active); in experiment [1] (at 50.0 µM) it was -14.9%; in experiment [2] (setting [7]), 7%; in experiment [2] (setting [8]), 100% (active); in experiment [2] (at 50.0 µM) it was 14.3%. The growth inhibition is 6% in experiment [3] (setting [7]); 99% (active) in experiment [3] (setting [8]); 10.4% in experiment [3] (at 50.0 µM); -1% in experiment [4] (setting [7]); 99% (active) in experiment [4] (setting [8]); -45.6% in experiment [4] (at 50.0 µM). Further, the growth inhibition is 8% in experiment [5] (setting [7]); 99% (active) in experiment [5] (setting [8]); -0.9% in experiment [5] (at 50.0 µM); -1% in experiment [6] (setting [7]); 99% (active) in experiment [6] (setting [8]); 8.45% in experiment [6] (at 50.0 µM).

For the compound `Cn1c(=O)c2c(O)c(-c3ccccc3)c(=O)n3c4ccccc4n(c1=O)c23`, the growth inhibition in experiment [1] (setting [7]) is 19%; in experiment [1] (setting [8]), 48%; in experiment [1] (at 50.0 µM), 51.3%; in experiment [2] (setting [7]), 21%; in experiment [2] (setting [8]) it was 51%; in experiment [2] (at 50.0 µM), 27.6%. Besides, the growth inhibition in experiment [3] (setting [7]) was 28%; in experiment [3] (setting [8]) it was 68%; in experiment [3] (at 50.0 µM), 64.5%; in experiment [4] (setting [7]), 7%; in experiment [4] (setting [8]) it was 34%; in experiment [4] (at 50.0 µM) it was 19.7%. The growth inhibition in experiment [5] (setting [7]) was 10%; in experiment [5] (setting [8]), 30%; in experiment [5] (at 50.0 µM), 25.9%; in experiment [6] (setting [7]) it was 18%; in experiment [6] (setting [8]), 59%; in experiment [6] (at 50.0 µM), 50.1%.
